Among all 59,000 compounds or so, about 540 (0.92%) were called active. Roughly 33% stayed inconclusive and do not appear here. No stated cut-off is given here; in the data, active means max fluorescein-equivalent concentration above about 10 nM; inconclusive means between about 1.1 nM and that limit; inactive means weaker than that. The sample as a whole holds a higher share of actives than the screen did.
test: qHTS Assay for Spectroscopic Profiling in Fluorescein Spectral Region; conditions: Compound autofluorescence, 480/540 nm; max fluorescein-equivalent concentration: stronger effect = higher value; outcome: fluorescein-equivalent
From the text: NIH Molecular Libraries Screening Centers Network [MLSCN]
NIH Chemical Genomics Center [NCGC]
Occasionally, the artifactual effect may originate from the compound's own spectral or other biophysical properties which generally tend to track its assay concentration. Pre-screening/profiling the library with respect to the compounds' spectral properties should help one exclude false positives early on. While the most informative fluorescent profiling data set is obtained by performing a full excitation and emission scan of each well by using a monochromator-based plate reader, such an approach is practical only on a very limited scale as scanning each well requires long time. An alternative approach, applied here, is to perform plate reader scans using selected excitation and emission wavelength pairs to generate a multidimensional relational database that correlates compound concentration and the respective relative fluorescence intensity at a given wavelength set. A standard curve of fluorescein present on each plate as six-point concentration series, was used to compute a normalized fluorescence response, termed dye-equivalent concentration, for each compound at each concentration.
NCGC Assay Protocol Summary:
100 mM Tris buffer, pH 8.0
The wells in columns 1 through 4 of a Kalypsys polypropylene 1536-well compound plate were filled with standard solutions of fluorophore corresponding to the spectral region of interest. Solutions of Fluorescein were placed in the following wells: Q1, R1: 3 mM, Q2, R2: 300 uM, Q3, R3: 30 uM, Q4, R4: zero (DMSO), S1, T1: 3 uM, S2, T2: 900 nM, S3, T3: 300 nM, S4, T4: zero (DMSO).
Six uL of buffer were dispensed to 1536-well Greiner black plates. Compounds and dye standards (23 nL) were transferred via Kalypsys PinTool. The plates were incubated for 15 min at room temperature, and then read on ViewLux (Perkin-Elmer) High-throughput CCD imager using 480 nm and 540 nm excitation and emission filter set.
Keywords: NIH Roadmap, MLSCN, MLI, MLSMR, qHTS, NCGC, Fluorescein, Fluorescent Profiling.

Compound | max fluorescein-equivalent concentration
CC(C)CCC1(CCN)C(=O)NC(=O)NC1=O | inactive
CN1C2C=C(N(C(=O)c3ccc(Cl)cc3)c3ccccc3)CC1CC2 (stereo not given) | 10 nM (active)
CCN1C[C@@]2(COC)CC[C@H](OC)[C@]34[C@@H]1[C@]1(OCO[C@@]15C[C@@H](OC)C1C[C@H]3[C@H]5[C@@H]1OC)[C@H](O)[C@@H]24 | inactive
COc1ccc(-c2nc(CS(=O)CC(=O)N3CCC4(CC3)OCCO4)c(C)o2)cc1 (stereo not given) | inactive
CCC(=NCc1ccco1)c1c(O)n(Cc2ccccc2)c(=O)[nH]c1=O | inactive

Reference: PubChem BioAssay AID593 (National Center for Advancing Translational Sciences (NCATS), 2007)
